The values below come from PubChem BioAssay (Tox21).

The structures appear in SMILES notation. Records with an inconclusive call do not appear. Where a call stands in place of a potency, no number is given. Activity calls are given as the source filed them. Unless noted, calls come from the whole dose curve.

The first experiment can be described thus: qHTS assay to identify small molecule antagonists of the sonic hedgehog signaling (Shh) pathway - cell viability counter screen (AID 1259367; active = well fitted cell-killing curve with a large enough effect in the repeat runs; note: nearly all actives have a fitted effect of over 55% in size). As to conditions: NIH/3T3 Gli1-Luc viability, CellTiter-Fluor, 24 h; series mostly up to 92.4 µM. The essentials:
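Seed 3T3 Gli1-Luc cells at 2,000 per well; incubate 4 hr; add compound in DMSO, then conditioned medium; incubate at 37C with 5% CO2; add CellTiter-Fluor after 23 hr; read fluorescence 1 hr later.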
In general terms: In qHTS, concentration-response curves come from the screen itself.
Turning to `N[C@@H](Cc1c[nH]c2ccc(O)cc12)C(=O)O`, the Potency entry was “inactive”.

Take `COC(=O)C1CCC(C(=O)OC)CC1` (stereo not given): the Potency entry was “inactive”.

Take `CCCCCCCCCCCCCCCCCC(=O)OCC(O)CO` (stereo not given): the Potency result is “inactive”.

Regarding `C/C=C/c1ccc(O)c(OC)c1`, the Potency result was “inactive”.

In the case of `COC(=O)c1ccc(C=O)cc1`, the Potency entry was “inactive”.

`CCCCOC(=O)CCCCCCCCC(=O)OCCCC`: the Potency entry is “inactive”.

For the molecule `O=C(O)CN(CC(=O)O)CC(=O)O`, the Potency entry was “inactive”.

On to `CCN1CCCC1=O`, for which the Potency entry is “inactive”.

For the molecule `O=C(O)CCCCC1CCSS1` (stereo not given), the Potency entry was “inactive”.

Take `COC1=CC(=O)C[C@@H](C)[C@]12Oc1c(Cl)c(OC)cc(OC)c1C2=O`: the Potency result is “inactive”.

Regarding `NC(N)=NC(N)=NCCc1ccccc1`, the Potency result was “inactive”.

With `COC(=O)c1ccc(O)cc1`, the Potency entry was “inactive”.

Turning to `Oc1cccc(O)c1`, the Potency result is “inactive”.

As for `CC1=NN(c2ccccc2)C(=O)C1`, the Potency entry is “inactive”.

With `CC(=O)CCC(C)C`, the Potency result is “inactive”.

For the molecule `CC(=O)/C=C/C1=C(C)CCCC1(C)C`, the Potency result is “inactive”.

On to `CC(C)(C)NCC(O)c1ccc(O)c(CO)c1` (stereo not given), for which the Potency result is “inactive”.

Regarding `Cc1c(N(C)C)c(=O)n(-c2ccccc2)n1C`, the Potency entry was “inactive”.

With `CC(=O)OC/C=C(C)/C=C/C=C(C)/C=C/C1=C(C)CCCC1(C)C`, the Potency result is “inactive”.

On to `Cc1cnc(NC(=O)C2=C(O)c3ccccc3S(=O)(=O)N2C)s1`, for which the Potency entry was “inactive”.

Consider `C[C@]12C=CC(=O)C=C1CC[C@@H]1[C@@H]2C(=O)C[C@@]2(C)[C@H]1CC[C@]2(O)C(=O)CO`, for which the Potency result was “inactive”.

`CN(C)C=O`: the Potency result is “inactive”.

Take `Cc1cccc2ccccc12`: the Potency result was “inactive”.

For `C[C@]12C[C@H](O)[C@H]3[C@@H](CCC4=CC(=O)CC[C@@]43C)[C@@H]1CC[C@@H]2C(=O)CO`, the Potency result was “inactive”.

As to `CC(C)Cc1ccc(C(C)C(=O)O)cc1` (stereo not given), the Potency result is “inactive”.

Regarding `Cc1ccc(O)c(-n2nc3ccccc3n2)c1`, the Potency result is “inactive”.

For `CC(C)(C)CC(C)(C)c1ccc(O)c(-n2nc3ccccc3n2)c1`, the Potency result is “inactive”.

Regarding `C=C(C)OC(C)=O`, the Potency entry was “inactive”.

`OCCCc1ccccc1`: the Potency result is “inactive”.

For the molecule `C=CCOC(=O)CC(C)C`, the Potency result was “inactive”.

A further experiment in a line: qHTS assay to identify small molecule agonists of the sonic hedgehog signaling (Shh) pathway (AID 1259368).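 Note: NIH/3T3-derived 3T3Gli1-Luc cells carrying a stable Gli1-driven firefly luciferase reporter; nearly all actives have a fitted effect of over 15% in size.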 As to conditions: NIH/3T3 Gli1-Luc reporter, luciferase, 24 h; series mostly up to 92.4 µM. The essentials: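 Steps: seed 3T3 Gli1-Luc cells, incubate 4 hr at 37 C, pin-transfer compounds in DMSO alongside a positive control, incubate 24 hr, add luciferase detection reagent, wait 30 min at room temperature, read luminescence.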
Turning to `N[C@@H](Cc1c[nH]c2ccc(O)cc12)C(=O)O`, the call was inactive.

As for `COC(=O)C1CCC(C(=O)OC)CC1` (stereo not given), the outcome was inactive.

With `CCCCCCCCCCCCCCCCCC(=O)OCC(O)CO` (stereo not given), the result was inactive.

As for `C/C=C/c1ccc(O)c(OC)c1`, the outcome was inactive.

Regarding `COC(=O)c1ccc(C=O)cc1`, the molecule was called inactive.

On to `CCCCOC(=O)CCCCCCCCC(=O)OCCCC`, for which the outcome was inactive.

As to `O=C(O)CN(CC(=O)O)CC(=O)O`, the molecule was classed as inactive.

Consider `CCN1CCCC1=O`, for which the result was inactive.

Turning to `O=C(O)CCCCC1CCSS1` (stereo not given), the molecule was classed as inactive.

As to `COC1=CC(=O)C[C@@H](C)[C@]12Oc1c(Cl)c(OC)cc(OC)c1C2=O`, the molecule was called inactive.

On to `NC(N)=NC(N)=NCCc1ccccc1`, for which the molecule was called inactive.

Take `COC(=O)c1ccc(O)cc1`: the result was inactive.

Consider `Oc1cccc(O)c1`, for which the molecule was called inactive.

Take `CC1=NN(c2ccccc2)C(=O)C1`: the outcome was inactive.

For the molecule `CC(=O)CCC(C)C`, the molecule was classed as inactive.

As for `CC(=O)/C=C/C1=C(C)CCCC1(C)C`, the call was inactive.

Turning to `CC(C)(C)NCC(O)c1ccc(O)c(CO)c1` (stereo not given), the result was inactive.

As to `Cc1c(N(C)C)c(=O)n(-c2ccccc2)n1C`, the call was inactive.

As for `CC(=O)OC/C=C(C)/C=C/C=C(C)/C=C/C1=C(C)CCCC1(C)C`, the molecule was called inactive.

Turning to `Cc1cnc(NC(=O)C2=C(O)c3ccccc3S(=O)(=O)N2C)s1`, the outcome was inactive.

As to `C[C@]12C=CC(=O)C=C1CC[C@@H]1[C@@H]2C(=O)C[C@@]2(C)[C@H]1CC[C@]2(O)C(=O)CO`, the outcome was inactive.

Consider `CN(C)C=O`, for which the molecule was classed as inactive.

Consider `Cc1cccc2ccccc12`, for which the call was inactive.

With `C[C@]12C[C@H](O)[C@H]3[C@@H](CCC4=CC(=O)CC[C@@]43C)[C@@H]1CC[C@@H]2C(=O)CO`, the outcome was inactive.

With `CC(C)Cc1ccc(C(C)C(=O)O)cc1` (stereo not given), the molecule was classed as inactive.

Consider `Cc1ccc(O)c(-n2nc3ccccc3n2)c1`, for which the call was inactive.

On to `CC(C)(C)CC(C)(C)c1ccc(O)c(-n2nc3ccccc3n2)c1`, for which the call was inactive.

`C=C(C)OC(C)=O`: the call was inactive.

With `OCCCc1ccccc1`, the molecule was called inactive.

With `C=CCOC(=O)CC(C)C`, the call was inactive.
